Bioassay records from PubChem BioAssay.
In the library only some 1% were active in any assay of this set; here they are far more common.
WRN helicase inh-1: WRN helicase (human) inhibition; actives 0.46% (n = 360,000); Potency, µM (doses to about 114 µM), without a hit: at the highest dose activity change, negative = inhibition, hits mostly inhibitors; AID 651768; WRN helicase unwinding, fluorescent forked duplex, kinetic; Q14191; note: % is set by controls: 0 for no effect and ±100 for the full control effect; nearly all actives have a fitted effect of over 55% in size
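WRN at 20 nM final preincubated with compound 15 min at room temperature; reaction started with 100 nM fluorophore/quencher forked duplex oligonucleotide and 2 mM ATP final. Unwinding followed kinetically by red fluorescence (ex 525, em 598 nm).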
APEX1 inh: blocks human APE1 abasic DNA cleavage. P27695. recombinant APE1, TAMRA/BHQ-2 abasic DNA cleavage fluorescence. Potency, µM (series often up to 65.8 µM), for inactives: top-dose activity change, negative = inhibition, usual class: inhibitors. actives 0.35% (n = 350,000). AID 2517;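 note: plate controls were vehicle for no effect and reference inhibitor for full effect; nearly all actives have a fitted effect of over 55% in size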
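Readout is kinetic fluorescence (ex 525, em 598 nm) from cleavage of 50 nM TAMRA/BHQ-2 THF abasic duplex by 0.75 nM APE1, compound added 15 min beforehand at RT.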
RECQ1 inh-1: blocks DNA unwinding by human RECQ1; RECQ1 DNA unwinding, red fluorescence kinetic read; Potency, µM (doses to about 57.3 µM), without a hit: at the top dose activity, negative = inhibition, most hits filed as inhibitors; actives 0.54% (n = 240,000);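 note: plate controls were vehicle for no effect and no enzyme for full effect; nearly all actives have a fitted effect of over 30% in size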
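50 nM RECQ1T1 preincubated 15 min with compound in Tris pH 8.0 buffer with MgCl2, DTT, Tween-20 and 2.5 ug/ml poly(dI-dC); started with 200 nM TAMRA/BHQ-2 forked duplex and 2 mM ATP. Unwinding read as fluorescence (525/598 nm), two reads 2 h apart.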
FEN1 inh-1: blocks human flap endonuclease 1. Potency, µM (titrated, usually from 114 µM), inactives show top-dose activity change, negative = inhibition, hits mostly inhibitors. actives 0.35% (n = 390,000). P39748. Recombinant FEN1 flap cleavage, fluorescence, 15 min; note: % is set by controls: 0 for no effect and ±100 for the full control effect; nearly all actives have a fitted effect of over 65% in size
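Read-out was taken twice, immediately and after 15 min, following addition of 50 nM substrate to 10 nM FEN1 that had sat with test compound for 15 min at room temperature. Curves came from a four-parameter Hill model.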
BLM helicase inh-1: blocks DNA unwinding by human BLM helicase; P54132; recombinant BLM DNA unwinding, fluorescence dequenching; Potency, µM (doses to about 56.1 µM), for the others: top-dose activity change, negative = inhibition, most hits filed as inhibitors; actives 0.2% (n = 350,000);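 note: plate controls were vehicle for no effect and no enzyme for full effect; nearly all actives have a fitted effect of over 35% in size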
L3MBTL1 inh-1: blocks human L3MBTL1; Q9Y468; AlphaScreen L3MBTL1–H3K9me1 peptide binding; actives 0.66% (n = 230,000); AID 485360; Potency, µM (titrated, usually from 57.1 µM), inactives show top-dose activity, negative = inhibition, actives largely listed as inhibitors; note: % is set by controls: 0 for no effect and ±100 for the full control effect; nearly all actives have a fitted effect of over 60% in size
Target sequence (Q9Y468 whole entry, looked up): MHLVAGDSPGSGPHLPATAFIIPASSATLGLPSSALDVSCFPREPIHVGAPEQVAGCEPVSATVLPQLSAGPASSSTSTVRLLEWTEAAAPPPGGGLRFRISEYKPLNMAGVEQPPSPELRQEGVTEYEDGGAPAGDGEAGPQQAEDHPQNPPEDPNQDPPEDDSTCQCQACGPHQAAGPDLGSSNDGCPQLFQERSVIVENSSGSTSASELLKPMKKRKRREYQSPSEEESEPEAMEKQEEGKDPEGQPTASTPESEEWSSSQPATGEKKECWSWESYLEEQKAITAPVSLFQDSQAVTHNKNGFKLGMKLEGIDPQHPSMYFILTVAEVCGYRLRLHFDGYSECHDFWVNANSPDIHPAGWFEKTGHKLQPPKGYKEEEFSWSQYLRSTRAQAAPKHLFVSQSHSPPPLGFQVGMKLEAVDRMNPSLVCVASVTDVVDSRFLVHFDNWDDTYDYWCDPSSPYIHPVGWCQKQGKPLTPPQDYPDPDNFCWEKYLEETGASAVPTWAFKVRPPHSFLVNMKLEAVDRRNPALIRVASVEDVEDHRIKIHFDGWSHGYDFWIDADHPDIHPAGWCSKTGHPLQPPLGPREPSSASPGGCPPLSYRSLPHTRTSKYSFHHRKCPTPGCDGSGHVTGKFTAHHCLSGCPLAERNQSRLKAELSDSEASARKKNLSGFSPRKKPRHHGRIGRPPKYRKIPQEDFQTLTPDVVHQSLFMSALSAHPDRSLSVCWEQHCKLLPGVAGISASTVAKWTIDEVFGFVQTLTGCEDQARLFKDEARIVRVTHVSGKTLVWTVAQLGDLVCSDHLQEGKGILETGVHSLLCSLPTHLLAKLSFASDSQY
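L3MBTL1 50 nM + b-AHA-H3(1-15)K9me1 75 nM, 30 min RT; compound added, 30 min RT; streptavidin donor/Ni-chelate acceptor beads 10 ug/mL each final, 30 min RT dark; AlphaScreen read.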
BLM inh: BLM (human) helicase inhibition, confirmation. shares compounds with BLM helicase inh-1. BLM DNA unwinding, fluorescence quenching, biochemical. Potency, µM, for the others: max response, negative = inhibition, actives largely listed as inhibitors. actives 40% (n = 220). AID 2585;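 note: strand separation dequenches TAMRA so unwinding raises red fluorescence; series mostly up to about 69 µM; % is set by controls: 0 for no effect and ±100 for the full control effect; nearly all actives have a fitted effect of over 45% in size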
RECQ1 conf: confirmation of human RECQ1 helicase inhibitors | shares compounds with RECQ1 inh-1 | RECQ1 helicase DNA unwinding, fluorescence | Potency, µM (titrated, usually from 229 µM), without a hit: at the top dose activity change, negative = inhibition, most hits filed as inhibitors | actives 28% (n = 610) | AID 2708; note: % is set by controls: 0 for no effect and ±100 for the full control effect; nearly all actives have a fitted effect of over 45% in size
ADP FP counter: counter-screen for RECQ1 inhibitors: ADP displacement. shares compounds with RECQ1 inh-1. ADP fluorescence polarization displacement counterscreen. Potency, µM (top dose mostly 228 µM), inactives show top-dose activity change, negative = inhibition, most hits filed as inhibitors. actives 27% (n = 530). AID 2711; note: % is set by controls: 0 for no effect and ±100 for the full control effect; nearly all actives have a fitted effect of over 45% in size
RECQ1 inh-2: RECQ1 helicase inhibition confirmed, round 2. actives 15% (n = 1,100). recombinant RECQ1 DNA unwinding, red fluorescence. shares compounds with RECQ1 inh-1. AID 504841. Potency, µM (series often up to 119 µM), inactives show at the top dose activity, negative = inhibition, most hits filed as inhibitors; note: % is set by controls: 0 for no effect and ±100 for the full control effect; nearly all actives have a fitted effect of over 50% in size
L3MBTL1 inh-2: validation of human L3MBTL1 methyl-lysine binding inhibitors; shares compounds with L3MBTL1 inh-1; L3MBTL1 methyl-lysine binding inhibition, biochemical qHTS; actives 91% (n = 500); Potency, µM, usual class: inhibitors; note: nearly all actives have a fitted effect of over 70% in size
AlphaScreen ctr2: interferes with AlphaScreen signal in L3MBTL1 counterscreen; shares compounds with L3MBTL1 inh-1; AlphaScreen counterscreen, signal inhibition; Potency, µM (titrated, usually from 57.1 µM), inactives show top-dose activity change, negative = inhibition, hits mostly inhibitors; 500 tested, under 10 active; note: 0% is about no effect
FEN1 inh-2: confirmation of human FEN1 inhibitors; FEN1 flap cleavage, TAMRA/BHQ2 fluorogenic DNA substrate; Potency, µM, usual class: inhibitors; shares compounds with FEN1 inh-1; AID 720498; actives 79% (n = 880); note: nearly all actives have a fitted effect of over 60% in size
WRN helicase inh-2: confirmation of human WRN helicase inhibitors | shares compounds with WRN helicase inh-1 | WRN helicase DNA unwinding, fluorescence kinetic | Potency, µM (titrated, usually from 57.1 µM), inactives show at the top dose activity, negative = inhibition, hits mostly inhibitors | actives 63% (n = 610); note: nearly all actives have a fitted effect of over 65% in size
TO displacement: DNA binding via thiazole orange displacement. shares compounds with WRN helicase inh-1. thiazole orange DNA binding displacement, fluorescence. Potency, µM (top dose mostly 57.1 µM), inactives show at the highest dose activity change, negative = inhibition, most hits filed as inhibitors. actives 10% (n = 610);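 note: drop in dye fluorescence marks compound binding to DNA; % is set by controls: 0 for no effect and ±100 for the full control effect; nearly all actives have a fitted effect of over 60% in size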
BLM helicase inh-2: BLM helicase inhibition, WRN selectivity check; Potency, µM (series often up to 57.1 µM), for the others: top-dose activity change, negative = inhibition, actives largely listed as inhibitors; actives 60% (n = 610); Recombinant BLM helicase DNA unwinding, red fluorescence; shares compounds with WRN helicase inh-1; note: nearly all actives have a fitted effect of over 60% in size
The depositor's hits bear a star; i = inactive; ? = inconclusive; nt = not tested or not shown; [ ] = remark or other dose. Calls come from the whole dose curve; as a rule, active = well fitted curve in the direction sought with a large enough effect; inconclusive = small, poorly fitted or top-dose-only effect, or another doubt; inactive = no such curve, though single readings can be large; an effect the other way counts as inactive or inconclusive. Potency is the fitted concentration of half-maximal effect.

SMILES | WRN helicase inh-1 | APEX1 inh | RECQ1 inh-1 | FEN1 inh-1 | BLM helicase inh-1 | L3MBTL1 inh-1 | RECQ1 inh-2 | others
CC1(C)OC(=O)C(=Cc2ccc(-c3ccc(S(N)(=O)=O)cc3)o2)C(=O)O1 | ? | -8% | i | -18% | 3% | ? | nt | WRN helicase inh-2=?;TO displacement=-10%;BLM helicase inh-2=?
COc1cc2nc(N3CCN(C(=O)[C@H]4CCCO4)CC3)nc(N)c2cc1OC | nt | -5% | i | nt | 1% | nt | nt
CCOc1ccc(-c2nc(SCC(=O)Nc3ccc(C)c(C)c3)n3[nH]c(=O)cc3n2)cc1 | nt | nt | nt | ? | 14µM* | nt | nt | BLM inh=18µM*;WRN helicase inh-2=15µM*;TO displacement=9%;BLM helicase inh-2=3µM*
O=C1c2ccc3c4c(ccc(c24)C(=O)N1CCCCO)C(=O)N(CCCCO)C3=O | -8%[11.6 µM] | ? | 7.1µM* | ? | -1% | nt | 50µM* | FEN1 inh-2=30*
Fc1cc(F)c2nc(Nc3nc4cc5c(cc4s3)OCO5)sc2c1 | 28µM* | 9% | ? | ? | 10µM* | -14% | nt | BLM inh=?;FEN1 inh-2=43*
CCOc1cccc(CNCCO)c1OCc1ccc(Cl)cc1Cl | 25% | 1% | -10% | -23% | -6% | 5% | nt
COc1cc(/C=N/N2C(=O)CSC2=S)cc(Br)c1O | 50µM* | ? | 35µM* | 79µM* | -6% | 32µM* | nt | RECQ1 conf=?;FEN1 inh-2=43*
CNC(=O)COC(=O)c1cc(-c2ccco2)nc2ccccc12 | 79µM* | ? | 22µM* | 50µM* | 16µM* | 28µM* | ? | BLM inh=?;L3MBTL1 inh-2=3.4*;AlphaScreen ctr2=2%;FEN1 inh-2=?;WRN helicase inh-2=15µM*;TO displacement=-29%;BLM helicase inh-2=4.8µM*
CCc1ccc(C(=O)c2cn(CC(=O)Nc3cccc(OC)c3)c3ccc(OC)cc3c2=O)cc1 | nt | 28% | nt | 40µM* | 20µM* | -3% | nt | BLM inh=20µM*;FEN1 inh-2=67*;WRN helicase inh-2=19µM*;TO displacement=-6%;BLM helicase inh-2=4.3µM*
O=C(c1ccc2c(c1)C(=O)N(CCCO)C2=O)c1ccc2c(c1)C(=O)N(CCCO)C2=O | -18% | 6% | -1% | -4% | -1% | nt | nt
COCCN1C(=O)C(=O)/C(=C(/O)c2ccc(S(=O)(=O)N3CCOCC3)cc2)C1c1cccc(OC)c1 (stereo not given) | -11% | -1% | nt | -19% | -2% | nt | nt
CN(C)c1ccc(/C=C2\SC(=O)N(CCc3nnc(N)s3)C2=O)cc1 | -12% | -3% | ? | 2% | -8% | nt | ?
Cc1ccccc1-c1ccc2ncnc(NCCN3CCOCC3)c2c1 | nt | -5% | i | nt | -7% | nt | nt
O=C(/C=C/c1ccccc1Cl)Nc1ccc2c(c1)C(=O)NC2=O | ? | 13µM* | -23% | -28% | 32µM* | nt | nt | BLM inh=?
O=C(Nc1cccc(-c2cnc3ccccc3n2)c1)c1cccc(NC(=O)c2ccco2)c1 | ? | -4% | ? | -26% | -13% | nt | nt | WRN helicase inh-2=-29%;TO displacement=1%;BLM helicase inh-2=?
CCOC(=O)[C@H](CCc1ccccc1)N[C@@H](C)C(=O)N1Cc2ccccc2C[C@H]1C(=O)O | 4% | 0% | nt | -19% | nt | nt | nt
CN(Cc1ccccc1C#N)S(=O)(=O)c1cccs1 | 0% | 12% | nt | -3% | -3% | nt | nt
c1ccc(Cn2nnc3c(N4CCCCCC4)ncnc32)cc1 | -4% | 8% | ? | -22% | 1% | 14% | -12%
O=C(CSc1n[nH]c(=O)[nH]c1=O)Nc1ccc2c(c1)C(=O)c1ccccc1C2=O | 32µM* | ? | i | 28µM* | 13µM* | 28µM* | nt | BLM inh=16µM*;WRN helicase inh-2=8.6µM*;TO displacement=12µM*;BLM helicase inh-2=4.3µM*
NC[C@H]1O[C@H](O[C@H]2[C@H](O[C@@H]3O[C@H](CO)[C@@H](O)[C@H]3O)C(O)[C@H](N)C[C@@H]2N)[C@H](N)[C@@H](O)[C@@H]1O (stereo not given in full) | nt | 4%[21 µM] | nt | nt | nt | nt | nt
Cc1c(O)ccc(/C=N/Nc2nc(-c3cccnc3)nc3ccccc23)c1O | ? | -2% | 20µM* | ? | ? | -15% | nt | BLM inh=24µM*;RECQ1 conf=?;ADP FP counter=27%[91.9 µM];WRN helicase inh-2=?;TO displacement=27µM*;BLM helicase inh-2=?
CCOC(=O)[C@@](C)(N)Cc1ccc(O)c(O)c1 | nt | 1%[21 µM] | nt | nt | nt | nt | nt
O=C(Cc1cccs1)Nc1ccc(S(=O)(=O)Nc2ncccn2)cc1 | ? | ? | ? | ? | -19% | ? | ?
NC(N)=NCCC[C@H](N)C(=O)N1CCC[C@H]1C(=O)N1CCC[C@H]1C(=O)NCC(=O)N[C@@H](Cc1ccccc1)C(=O)N[C@@H](CO)C(=O)N1CCC[C@H]1C(=O)N[C@@H](Cc1ccccc1)C(=O)O | nt | -6% | -2% | nt | 1% | nt | nt
